# PubChem BioAssay AID431 (Sanford-Burnham Center for Chemical Genomics, 2006)
# Out of some 63,000 compounds screened, about 1,100 (1.7%) were called active. This is one part of a sample in which actives are shown more often than they occur. Measured potencies and affinities stand elsewhere. A number with no mark means an inactive call.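 The calls were made as follows: active = compounds whose percent cytotoxicity in the single-dose primary screen, scaled between solvent and toxic-drug controls, exceeds 50; inactive = the rest.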
# Assay: viability loss of HPDE-C7K cells – cell-based, fluorescence, HTS, primary screen (AID 431);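 also: 0% = DMSO solvent wells and 100% = doxorubicin-treated wells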
# Conditions: HPDE-C7K KRASV12 cells, Alamar Blue viability, 48 h; at 10 µM; stronger effect = higher value
row,SMILES,cytotoxicity
1,COc1cc(C2C(C(C)=O)=C(C)Nc3ncnn32)ccc1O (stereo not drawn),2.2%
2,O=C(Nc1cccc(NC(=O)c2ccc(-c3cccc(Br)c3)o2)c1)c1ccco1,66.3% (active)
3,Cc1sc2ncnc(Sc3nnnn3-c3ccccc3)c2c1C,101% (active)
4,CN1C(=O)CSc2ccc(NC(=O)Nc3ccccn3)cc21,-13.1%
5,O=C(NCC1CCCO1)c1sc(=S)n2c1[nH]c(=O)c1ccc(C(=O)N3CCCCC3)cc12 (stereo not drawn),5.2%
6,O=C(CS(=O)(=O)c1ccccc1)N1CCCCCC1,-9.5%
7,Cc1ccc(-c2cc(-c3cccc(F)c3)n[nH]2)c(O)c1,10.8%
8,CC1=C(C(=O)Nc2cccc(C)n2)C(c2ccc3c(c2)OCO3)C2=C(CC(c3ccco3)CC2=O)N1 (stereo not drawn),7.4%
9,COc1ccc(N=c2oc3cc(O)ccc3cc2C(=O)NCC2CCCO2)cc1 (stereo not drawn),-0.1%
10,COc1cc(NC(=O)c2ccco2)c(OC)cc1NC(=O)c1cc(OC)c(OC)c(OC)c1,50.8% (active)
11,CCOC(=O)c1c(NC(=O)CSc2nnc(CNc3ccc(F)cc3)o2)sc(C)c1C,-12.6%
12,CCn1c(=O)cc(OCC(=O)NC2CCCCC2)c2ccccc21,-1.2%
13,Cc1nn(-c2nc3ccccc3s2)c(N)c1-c1ccccc1,5.2%
14,CC1=CC(C)(C)N2C(=O)C3(C(C#N)=C(N)Oc4cc(O)ccc43)c3cccc1c32 (stereo not drawn),74.3% (active)
15,CN1CCN(CCCNC(=O)c2cc3c(-c4ccc(Cl)cc4)nn(C)c3s2)CC1,3.3%
16,Cc1cc(C)c(NC2=NCC(=O)N2C2CCCCC2)c(C)c1,-9.5%
17,Cc1nc(SCc2cccc(F)c2)[nH]c(=O)c1C#N,-15.2%
18,COc1ccc(OC)c(NC(=O)c2cc(-c3cc(Cl)ccc3O)n[nH]2)c1,1.7%
19,CCN(CC)S(=O)(=O)c1cc(C(=O)Oc2ccccc2OC)ccc1OC,2.8%
20,COc1cccc(C2=NOC(C(=O)NC(C)(C)C)C2)c1 (stereo not drawn),0.2%
21,Cc1cc(NC(=O)c2ccc(Cn3nc(C)c(Br)c3C)o2)no1,6.8%
22,CCN(CC)c1nc(-c2cccc(OC)c2O)nc2ccccc12,-8.4%
23,COc1ccc(-n2nnnc2SCC(N)=O)cc1,-7.1%
24,CCCCNc1ncnc2c1cnn2-c1ccccc1,61.8% (active)
25,CCCOC(=O)c1ccc(OC(=O)c2ccco2)cc1,1.8%
26,CCCOc1ccc2ccccc2c1/C=N/n1c(C)nnc1-n1nc(C)cc1C,39.3%
27,O=C(NCCCN1CCN(c2ccccc2F)CC1)C1CCC(=O)N1C1CCCC1 (stereo not drawn),-6.6%
28,COc1ccccc1C(c1nnnn1Cc1ccccc1)N1CCN(c2nc3ccccc3s2)CC1 (stereo not drawn),-13%
